# According to ChEMBL document CHEMBL3988442, “University of Dundee, Small-Polar-MMV Screening Library” (2021):
# Hit rate of the full screen: of about 48,000 compounds, about 13,000 (27%) showed an effect of 50% or more. The list shows a part of the results.
# Test system: Wolbachia pipientis
# Experiment: Anti-Wolbachia Cell-Based Screen
# Assay type: functional
# Design: scale not given: in the data most compounds retested in dose-response had high values
# Details: 5 µM
row,SMILES,Percent Effect
1,O=C(c1cnccn1)N1CCN(Cc2csc(-c3ccccc3)n2)CC1,5.031%
2,CN(c1ncnc2sccc12)C1CCCN(c2cccnn2)C1 (stereo not drawn),17%
3,O=C(NCc1cc2ccccc2s1)c1cc(CN2CCCC(O)C2)on1 (stereo not drawn),4.701%
4,CCNC(=O)N(C)C(c1cccnc1)C(C)C (stereo not drawn),-2.757%
5,COc1ccc(CN2CCN(c3ncc(Cl)cn3)CC2)cc1,-2.887%
6,Cn1cc(-c2ncnc3c2CCN(CC2CCOC2)CC3)cn1.O=C(O)C(F)(F)F (stereo not drawn),97.72%
7,CC(C)CN1C(=O)C2(CCN(Cc3nccs3)C2)c2ccccc21.O=C(O)C(F)(F)F (stereo not drawn),21.56%
8,CN(C)Cc1nnc2n1CCN(Cc1cccnc1)C2,-0.7549%
9,COc1ncccc1C(=O)NC1(c2cccc(F)c2)CCOCC1,0.9313%
10,CC(C)N(C)Cc1nnc2n1CCN(S(=O)(=O)C1CC1)CC2.O=C(O)C(F)(F)F,-7.825%
11,COCCN1CCC(Cc2cnc(-c3ccccc3C(=O)O)cn2)CC1,103.8%
12,COCc1nn(Cc2ccc(Cl)s2)c(=O)o1,85.2%
13,CC(C)c1cc(NC(=O)CN2CCc3cncnc3C2)on1,-4.855%
14,CO[C@H]1CN(C(=O)c2ccc[nH]2)[C@@H]2COC[C@H]12,98.6%
15,Clc1cccnc1N1CCC(NCc2cccc3cn[nH]c23)C1 (stereo not drawn),0.5809%
16,O=C(O)CC[C@@H]1CN(c2ccncc2)CC[C@@H]1N1CCOCC1,-3.387%
17,Cc1nnsc1CN1C[C@H]2CC[C@@H]1CN(Cc1ccc(F)cc1)C2,24.86%
18,Cn1cc(CNC2CCc3ncnn3C2)c(-c2ccncc2)n1 (stereo not drawn),11.86%
19,N#Cc1ccc(CN2CC3(CCCCN3c3cccnc3)CC2=O)cc1.O=C(O)C(F)(F)F (stereo not drawn),-4.907%
20,Cc1ccc(CN2C[C@@H](N(C)C)[C@H]3OCCC[C@H]32)o1.O=C(O)C(F)(F)F.O=C(O)C(F)(F)F,-10.94%
21,CCN1CC2(CCCCN2C(=O)C2CCCCC2)CC1=O (stereo not drawn),-14.04%
22,CC(C)c1nc(-c2cc(C(=O)O)c3ccccn23)cs1,13.08%
23,Cc1ccc(Oc2ncccc2CNC2Cc3ccccc3C2)cn1,12.49%
24,Cn1nc(C2CCCN2)c2c(C(=O)NCC(F)(F)F)cc(C3CC3)nc21 (stereo not drawn),125.9%
25,CN1CCN(C2CCN(CCOc3ccccc3)CC2)C1=O,94.15%
26,COc1ccc(C(=O)N2CCOCC(CO)C2)cc1N1CCOCC1 (stereo not drawn),2.678%
27,CCN(CC)c1nc(C)cc(C(=O)Nc2cnn(CC)c2)n1,114.1%

row,SMILES,Percent Effect
1,Cc1nn(C)c(N2CCOCC2)c1CNCc1ccc(C(C)O)cc1 (stereo not drawn),111.2%
2,N#CC(NC(=O)CC1CCSCC1)c1cnn(-c2ccccc2)c1 (stereo not drawn),-2.178%
3,COc1ccc(C2CCCN2S(=O)(=O)c2cc(F)ccc2F)cc1 (stereo not drawn),118.1%
4,COC(=O)CCCN(C)C(=O)c1cc(F)cc2[nH]cnc12,-15.15%
5,CCN(CC)C(C(=O)Nc1ccc2c(c1)CCC(=O)N2)c1ccccc1 (stereo not drawn),-21.99%
6,Cc1cc(C(=O)N2C[C@@H]3CN(S(C)(=O)=O)CCO[C@@H]3C2)c(C)o1,-7.965%
7,O=C(Nc1ccc(N2CCOCC2)nc1)N1CCc2sccc2C1,-5.037%
8,Cc1cccc(Cn2cc(C)c(N)n2)c1,142%
9,CCn1c(CN2CCOC(Cn3cncn3)C2)nc2c(F)cccc21 (stereo not drawn),-6.661%
10,COC(=O)CCCNC(=O)Nc1ccccc1OC,-0.6444%
11,CC(C)c1nnc(N2C[C@@H]3CC[C@H](C2)N(Cc2ccccc2)C3)s1,104.2%
12,O=C(c1c[nH]c(=O)[nH]1)N1CCc2ccccc21,14.35%
13,Cc1ccn(-c2ccc(C(=O)N3CCCC(C(N)=O)C3)cc2)n1 (stereo not drawn),-6.024%
14,O=C(NCCNC(=O)N1CCC(c2ccccc2)C1)C1CC1 (stereo not drawn),-9.135%
15,NC(=O)CCOc1nc(-c2ccccc2Cl)no1,-3.331%
16,O=C(C1CC1)N1CCCC(c2nc(O)cc(-c3ccncc3)n2)C1 (stereo not drawn),87.21%
17,CN1CCC(N2C[C@H](O)C[C@H]2c2nc(Cc3ccccc3)no2)CC1,-1.075%
18,CCNC(=O)N(C)Cc1ccc(SC)c(OC)c1,-16.12%
19,c1ccc2c(c1)COC1(CCCC1)N2,105.5%
20,CCN(CC)C(=O)N1CCOCC1c1c(C)nn(C)c1C (stereo not drawn),7.192%
21,CCc1csc(C2CCCN(C(=O)c3c[nH]c(C)n3)C2)n1 (stereo not drawn),6.503%
22,CCc1nnc(CN(C)CC2CCCCC2)o1,93.73%
23,Cc1ccsc1CNc1ccccc1C(=O)N1CCNC(=O)C1,4.147%
24,Cc1cc(F)c(S(=O)(=O)N(C)CCn2cccn2)cc1F,-6.407%
25,NC(=O)c1nc(-c2cccc(Cl)c2)oc1N,102.5%
26,CN(Cc1ccon1)CC1CCOc2ccccc2C1 (stereo not drawn),-13.25%
